# BRCA1 expr act = qHTS Assay to Identify Small Molecule Activators of BRCA1 Expression. hit rate 1.1% among 380,000. Potency, µM (top dose mostly 46.1 µM), for the others: at the top dose activation, usual class: activators. MCF7-BRCA1-FFLuc reporter, luminescence, 48 h; response scale: scaled: vehicle 0%, 10 µM genistein 100%; also: nearly all actives have a fitted effect of over 80% in size
#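 Compounds are tested at multiple concentrations on MCF7 BRCA1-luciferase reporter cells seeded at 2000 per well; after 48 h, a single luminescence end-point is taken and curves fitted to the normalized data.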
# GLP-1R inv ag = qHTS of GLP-1 Receptor Inverse Agonists (Inhibition Mode) | Glucagon-like peptide 1 receptor (Homo sapiens), P43220 | HEK293 GLP-1R CRE-luciferase, luminescence, 24 h; GLP-1R form is constitutively active | Potency, µM (highest dose often 38.3 µM), without a hit: at the highest dose activity change, negative = inhibition, hits mostly inhibitors | hit rate 1.6% among 410,000 | AID 624417, 2012; also: % is scaled to controls: 0 for no effect and ±100 for the full control effect; nearly all actives have a fitted effect of over 55% in size
# Target sequence (P43220 whole entry, looked up): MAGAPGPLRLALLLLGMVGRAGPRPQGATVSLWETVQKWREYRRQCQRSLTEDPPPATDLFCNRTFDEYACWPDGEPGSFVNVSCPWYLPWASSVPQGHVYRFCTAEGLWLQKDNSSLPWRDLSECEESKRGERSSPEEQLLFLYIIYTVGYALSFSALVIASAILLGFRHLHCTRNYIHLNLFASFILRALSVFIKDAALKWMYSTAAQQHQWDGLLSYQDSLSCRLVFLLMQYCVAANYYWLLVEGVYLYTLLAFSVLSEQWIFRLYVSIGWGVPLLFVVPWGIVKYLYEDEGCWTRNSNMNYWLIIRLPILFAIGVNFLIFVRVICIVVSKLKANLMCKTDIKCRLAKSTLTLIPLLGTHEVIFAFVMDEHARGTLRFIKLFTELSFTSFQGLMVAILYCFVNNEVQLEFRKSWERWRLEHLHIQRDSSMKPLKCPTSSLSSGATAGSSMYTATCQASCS
#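 Assay principle: reduced luminescence from a cAMP-responsive reporter in HEK293 cells co-expressing a constitutively active GLP-1R. Conditions: 24 hr compound incubation, 37 deg C, 5% CO2.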
# HEK293 tox = qHTS of GLP-1 Receptor Inverse Agonists: Cytotox Screen | HEK293 cAMP-luciferase reporter cells, luminescence, 24 h | Potency, µM (highest dose often 38.3 µM), for inactives: at the top dose activity change, negative = inhibition, usual class: inhibitors | hit rate 0.13% among 410,000;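 also: loss of luciferase light is scored as toxicity; % is scaled to controls: 0 for no effect and ±100 for the full control effect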
#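 Luminescence readout: signal drop marks cytotoxicity. Plated cells grew 12 h at 37 °C, 5% CO2, received 23 nL compound for 24 h, then got luciferase reagent, read after 12 min at RT.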
# GLP-1R agonist = qHTS of GLP-1 Receptor Agonists | hit rate 0.007% among 380,000 | AID 624172, 2012 | Potency, µM (doses to about 45.6 µM), for the others: at the top dose activation, actives largely listed as activators | Glucagon-like peptide 1 receptor (Homo sapiens), P43220 | HEK293 GLP-1R CRE-luciferase, luminescence, 4-6 h; cells express a hypersensitive GLP-1R form; also: % of control where 0% means no effect
# * = called active by the depositor; ? = inconclusive; / = no result shown; [ ] = another dose, or the depositor's remark. The list is not random: actives were taken first. Their share in the collection is about 2.6%. Calls follow the shape of the dose curve; as a rule, active = well fitted curve in the direction sought with a large enough effect; inconclusive = small, poorly fitted or top-dose-only effect, or another doubt; inactive = no such curve, though single readings can be large; an effect the other way counts as inactive or inconclusive. Potency is read from the fitted curve at half-maximal effect.
SMILES,BRCA1 expr act,GLP-1R inv ag,HEK293 tox,GLP-1R agonist
CSCC[C@H](NC(=O)[C@@H]1Cc2ccccc2CN1)C(=O)Nc1ccc2c(c1)OCCO2,11µM*,-29%,-3%,-2%
O=C1C=C(C2OC(CO)C(O)C2O)C(=O)N1 (stereo not drawn),-5%,-1%,-2%,4%
Cc1c(C)c2c(c(C)c1OC(=O)CCC(=O)OCCO)CC[C@](C)(CCC[C@H](C)CCC[C@H](C)CCCC(C)C)O2,/,/,/,3%
CCn1c(CNC(C)=O)nnc1SCC(=O)c1ccc(Br)cc1,3%,13%,16%,2%
COc1ccc(S(=O)(=O)N2CCC(C(=O)NCc3cccnc3)CC2)cc1OC,-15%,12%,-5%,6%
CCC(C)(c1nnnn1-c1c(C)cccc1C)N(N=O)c1ccccc1Cl (stereo not drawn),-39%,7.9µM*,-6%,-3%
COc1cc2c(cc1OC)C(c1cc(-c3cc(Cl)ccc3Cl)oc1C)=NCC2,-24%,/,/,/
Cc1ccc(C(=O)N(c2ccccc2)C2CC(C)N(C(=O)c3ccco3)c3ccccc32)cc1 (stereo not drawn),-57%,10µM*,-9%,-1%
CC(C)(C)NC(=O)C(c1c[nH]c2ccccc12)N(C(=O)Cn1nnc(-c2ccc(Cl)cc2)n1)c1ccccc1F (stereo not drawn),-56%,5µM*,-19%,-22%
COc1cc(CNCCc2ccccc2)cc(Br)c1OCC(=O)Nc1ccccc1C,-24%,7.9µM*,?,-1%
Cc1cccc(N2C(=O)CC(Sc3nc(C)c4c(n3)CCCC4)C2=O)c1 (stereo not drawn),1%,-22%,5µM*,22%
Cc1c(/C=N/NC(=O)CNc2ccccc2)c2ccccn2c1C(=O)c1ccc(Cl)cc1,-59%,5.6µM*,-16%,-31%
O=C(c1cc([N+](=O)[O-])ccc1Cl)N1CCc2ccccc21,-6%,?,4%,0%
O=C1S/C(=C\C=C\c2ccco2)C(=O)N1c1ccccc1,3.5µM*,62%,0%,0%
CN(C(=O)c1cccc(NC(=O)Cc2ccc(NC(=O)C3CCCN(C(=O)C4CC4)C3)cc2)c1)C1CCCCC1 (stereo not drawn),13%,20%,3%,3%
CCOC(=O)c1ccccc1S(=O)(=O)N1CCN(c2nc(-c3cccs3)nc3ccccc23)CC1,9%,/,/,/
Cc1ccc(/C=C/C(=O)Nc2ccccc2C(N)=O)cc1,?,-21%,-3%,-4%
COc1cccc(-c2ccnc3c(-c4ccccc4)c(C)nn23)c1,11µM*,?,-4%,2%
OC[C@H]1O[C@@H](c2nc(-c3ccc(CN4CCOCC4)cc3)no2)[C@H](O)[C@@H](O)[C@H]1O,0%,0%,-7%,-7%
O=C(Nc1cccc(C(F)(F)F)c1)c1cc2nc(-c3ccccc3)cc(C(F)(F)F)n2n1,/,-20%,6%,/
C[C@H](CO)N1C[C@H](C)[C@@H](CN(C)S(=O)(=O)c2ccccc2)OCCCC[C@H](C)Oc2ccc(NC(=O)CCC(F)(F)F)cc2C1=O,0%,0%,-6%,-2%
CCC(C)Sc1cc(-c2nc3ccccn3c2NC2CCCCC2)ccc1OC (stereo not drawn),-81%,5.6µM*,-22%,-1%
O=C(Nc1ccc(/C=C/c2ccc(NC(=O)c3cc(S(=O)(=O)O)c4cccnc4c3O)cc2S(=O)(=O)O)c(S(=O)(=O)O)c1)c1cc(S(=O)(=O)O)c2cccnc2c1O,/,/,/,-1%
O=C(COc1ccc(-c2ccccc2)cc1)NNC(=O)Nc1ccc(F)cc1F,-6%,8%,0%,-14%
COC(=O)CSc1nc2cc3c(cc2cc1C#N)OCO3,?,0%,11%,3%
SMILES,BRCA1 expr act,GLP-1R inv ag,HEK293 tox,GLP-1R agonist
C/C(=N\NC(=O)c1cccs1)c1ccc(C(=O)O)s1,14µM*,3%,1%,3%
O=c1oc2c(CN3CCOCC3)c(O)ccc2c2c1CCCC2,11%,26%,148%,7%
O=c1c2c([nH]n1-c1ccccc1)C[C@@H](C1CCCCC1)O[C@H]2c1ccc(F)cc1,-25%,2.2µM*,-29%,-3%
CCOc1ccc(-n2nc(CO)c(C(=O)NCCCc3ccccc3)n2)cc1,/,?,1%,/
COC(=O)c1cccc2c(C(=O)O)cc(-c3ccccc3)nc12,-21%,23%,-9%,-3%
COCCNCc1nc2sc(C)c(-c3ccccc3)c2c(=O)[nH]1,-8%,11µM*,?,9%
CC(C)CCN(C(=O)c1csnn1)C(C(=O)NC1CCCCC1)c1ccc(F)cc1 (stereo not drawn),-29%,10µM*,-4%,38%
Cc1ccc(NC(=O)c2ccc(CNS(=O)(=O)c3ccc4c(c3)C(C)(C)C(=O)N4C)cc2)cc1,/,7%,5%,/
C=CCCN(C(CC(C)C)C(=O)OC)S(=O)(=O)c1cc(Br)ccc1Br (stereo not drawn),-27%,11µM*,5%,-1%
CCOc1ccc(N2CC(O)Cn3c2nc2c3c(=O)n(CCCc3ccccc3)c(=O)n2C)cc1 (stereo not drawn),-3%,5.6µM*,-33%,2%
c1ccc(OCc2nnc(-c3ccccc3)o2)cc1,7.1µM*,-22%,-5%,8%
O=C(c1ccc(S(=O)(=O)Nc2cccc(C(F)(F)F)c2)cc1)N1CCN(c2ccccc2O)CC1,-46%,10µM*,2%,3%
NC(=O)CSc1nnc(-c2ccc([N+](=O)[O-])cc2)o1,60%,-10%,2%,0%
c1ccc(-c2ccc(-c3cnc4n3CCCCC4)cc2)cc1,98%,5µM*,?,-1%
Clc1ccc2c(Cl)cc[n+](CCC3CCCCC3)c2c1,0%,/,/,/
CN1CCN(c2ccc(S(=O)(=O)N3CCCCC3)cc2NC(=O)/C=C/c2ccc(OC(F)F)cc2)CC1,-34%,?,?,0%
Cc1ccc(NC(=O)NC2(C(=O)NCc3ccccc3)CCCCC2)cc1,-15%,-24%,4%,1%
CCOC(=O)N1CCC(N(CCN(C)C)C(=S)Nc2cccc(C)c2)CC1,-2%,1%,-14%,-3%
Cc1ccc(C)c(N2CCN(C(=S)Nc3ccc4nc(N5CCOCC5)cc(C)c4c3)CC2)c1,-18%,?,10%,-1%
O=C(Cc1cccc(C(F)(F)F)c1)Nc1cccc(S(=O)(=O)N2CCCC2)c1,-38%,8.9µM*,-8%,-2%
COc1ccc(C(=O)COc2ccc(F)cc2)c(O)c1,11µM*,?,-2%,17%
CN(C)CCCN(C(=O)c1ccco1)c1nc2ccc(Cl)cc2s1,-26%,?,?,7%
Cc1ccc(Sc2ccc(NC(=O)CCN3C(=O)NC4(CCCC4)C3=O)cc2)c(C)c1,-29%,11µM*,-25%,9%
CSc1ccc(C2c3[nH]c4ccccc4c3CCN2C(=O)CCC2CCCC2)cc1 (stereo not drawn),/,2.2µM*,18%,/
CC(OC(=O)c1ccccc1Br)C(=O)Nc1nc(-c2cccc([N+](=O)[O-])c2)cs1 (stereo not drawn),41%,27%,10%,-1%
SMILES,BRCA1 expr act,GLP-1R inv ag,HEK293 tox,GLP-1R agonist
COc1ccc(CC(=O)Nc2ccc3nc(Nc4cccc(Cl)c4)cc(C)c3c2)cc1OC,-59%,?,-2%,-7%
Cc1nc(COC(=O)c2c(C)nn(-c3ccccc3)c2C)cs1,13µM*,37%,-8%,17%
Cc1cc(C)n(-c2ccc(C(=O)Nc3ccc4c(c3)OCO4)cc2)n1,?,?,-15%,19%
CCOC(=O)CC(=O)CSc1nc2cc(C)ccc2cc1C,-80%,10µM*,-5%,20%
Cc1nc2c(sc(=S)n2Cc2ccco2)c(=O)n1CC(=O)Nc1cc(F)ccc1F,-10%,1.4µM*,-10%,-4%
Cc1ccc(O)c(N=Nc2nccs2)c1,-66%,7.1µM*,?,1%
O=C(c1cccc(S(=O)(=O)N2CCCC2)c1)N1CCN(Cc2ccccc2)CC1,-15%,-8%,2%,-5%
Cc1cc(C(=O)NCc2cccs2)cs1,10µM*,19%,-1%,-1%
